Compounds with a hit are over-represented: about 7.9% of the library has one in this group of screens.
MARV entry inh: qHTS for inhibitors of binding or entry into cells for Marburg Virus; Marburg virus pseudotyped entry inhibition, cell reporter; Potency, µM (doses to about 37.8 µM), for inactives: at the top dose activity change, negative = inhibition, most hits filed as inhibitors; 300,000 tested, 1.8% active; AID 540276, 2011; calls by dose curve; tested in HEK293 cells; further: potency means the concentration at half of the fitted maximal effect
Lassa entry inh: qHTS for Inhibitors of binding or entry into cells for Lassa Virus | 300,000 tested, 1.2% active | Lassa virus pseudotype entry inhibition, cell reporter | AID 540256, 2011 | Potency, µM (series often up to 37.9 µM), inactives show at the top dose activity change, negative = inhibition, most hits filed as inhibitors; calls by dose curve; tested in HEK293 cells; further: potency means the concentration at half of the fitted maximal effect; nearly all actives have a fitted effect of over 50% in size
FMDV antiviral: High Throughput Screening for Foot and Mouth Disease Virus Antivirals; FMDV antiviral cell-based qHTS; AID 1159524, 2015; 410,000 tested, 1.2% active; Potency, µM (top dose mostly 57.9 µM), without a hit: top-dose activity change, negative = inhibition, usual class: inhibitors; calls by dose curve; tested in HEK293T cells; further: read-out not given here; potency means the concentration at half of the fitted maximal effect; nearly all actives have a fitted effect of over 45% in size
HCV inh: qHTS Assay for Inhibitors of Hepatitis C Virus (HCV); 340,000 tested, 3.4% active; Huh7.5.1 HCVcc-Cre infection, luciferase reporter, 44 h; AID 651820, 2012; Potency, µM (titrated, usually from 41.8 µM), without a hit: top-dose activity change, negative = inhibition, usual class: inhibitors; active means well fitted inhibition curve with a large enough effect; inconclusive means small, poorly fitted or top-dose-only effect, or another doubt; inactive means no such curve, though single readings can be large or run the other way; further: potency means the concentration at half of the fitted maximal effect
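Cells seeded at 1,000/well and cultured 4 h, then compounds added followed by HCVcc-Cre virus (~0.5 moi). After 44 h further culture, luciferase substrate was added, plates held 15 min at room temperature, and luminescence read for 15 sec.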
HCMV inh: qHTS Assay for inhibitors of the human cytomegalovirus (HCMV); HFF cells, HCMV-luciferase reporter, 72 h; hits give low values; AID 1259415, 2018; 410,000 tested, 4.5% active; activity change, negative = inhibition, % at 57.5 µM; in the data active means activity change below about -60%; inconclusive means no clear call, values can overlap the other calls; inactive means above about -39%
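After 16 h attachment at 37C, HFF cells received test compound and HCMV-luciferase (1 PFU/cell); reporter luminescence read 72 h later, data normalized against buffer-only and known inhibitor Salinomycin.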
Starred values were filed as active, the others as inactive; [ ] = dose if it differs, or a comment. On the % scale 0 is the no-effect control and ±100 the full control effect.

COc1ccc(CCNC(=O)c2cc(Nc3cc(C)cc(C)c3)nc3ccccc23)cc1OC was read as MARV entry inh inconclusive, Lassa entry inh -7%[46.1 µM], FMDV antiviral -2% and HCMV inh inconclusive.
COc1cc2cnc(-c3ccsc3)c(-c3ccc(F)cc3)c2cc1OC was read as FMDV antiviral inconclusive, HCV inh 6.3µM* and HCMV inh 14.
`Brc1ccc(Oc2ccc(Br)cc2Br)c(Br)c1` gave MARV entry inh -3%, FMDV antiviral 4%, HCV inh -8% and HCMV inh 49.
CC1Sc2n(c3ccccc3[n+]2C)N=C1c1ccccc1 (stereo not given) was read as MARV entry inh inconclusive, Lassa entry inh inconclusive, FMDV antiviral inconclusive, HCV inh -17% and HCMV inh -97*.
CC1CCC(NC(=O)Cn2c3c(c(-c4ccccc4Cl)cc2=O)CCC3)CC1 (stereo not given) was read as FMDV antiviral inconclusive, HCV inh 11µM* and HCMV inh -23.
`Cn1c(-c2ccc(S(=O)(=O)N3CCCC3)cc2)csc1=Nc1ccc(Cl)c(Cl)c1` gave Lassa entry inh inconclusive, FMDV antiviral 0% and HCMV inh -62*.
For COc1cccc(NC(=O)CSc2nc3ccccc3nc2N2CCCC2)c1 the results were FMDV antiviral 3%, HCV inh 10µM* and HCMV inh inconclusive.
For CCOc1ccccc1C1CC(=O)Nc2cc3c(cc21)OCO3 (stereo not given) the results were MARV entry inh 0%, Lassa entry inh 11%, FMDV antiviral 10%, HCV inh 11% and HCMV inh inconclusive.
For CCOC(=O)c1c(NC(C)=O)c2c3c(sc2n1Cc1nc(-c2ccccc2OCC)oc1C)CCCC3 the results were MARV entry inh -2%[46.1 µM], FMDV antiviral 3% and HCMV inh -1.
Screening CC(C)(C)c1ccc(C(=O)CCCSC2=C(C#N)C(c3ccco3)C3=C(CCCC3=O)N2)cc1 (stereo not given) returned MARV entry inh inconclusive, Lassa entry inh inconclusive, FMDV antiviral -3%, HCV inh 6.3µM* and HCMV inh inconclusive.
Screening COCCN(C(=O)CCC(=O)Nc1cc(C)on1)C(C(=O)NC(C)(C)C)c1ccccc1Cl (stereo not given) returned MARV entry inh 9%, Lassa entry inh 10%, FMDV antiviral 25%, HCV inh 21% and HCMV inh -63*.
Cc1[nH]ccc2cc3nc4ccccc4c3cc12 was read as FMDV antiviral -20% and HCMV inh -72*.
Screening O=C(Nc1ccccc1Cl)N[C@H]1CC[C@@]23CCCN2C(=O)CCC[C@H]3C1Cc1ccccc1 (stereo not given in full) returned HCMV inh -12.
O=C1c2cccc3cccc(c23)C(=O)N1Cc1cccnc1 was read as MARV entry inh inconclusive, Lassa entry inh -4%, FMDV antiviral -9%, HCV inh 0% and HCMV inh 33.
For COc1ccc(C2/C(=C(/O)c3ccccc3)C(=O)C(=O)N2CO)cc1 (stereo not given) the results were MARV entry inh -7%[46.1 µM], Lassa entry inh 4%, FMDV antiviral -13%, HCV inh -17% and HCMV inh -2.
For CCN(C(=O)COC(=O)c1cc(-c2cccs2)nc2ccccc12)C1CCS(=O)(=O)C1 (stereo not given) the results were MARV entry inh 1%[46.1 µM], Lassa entry inh 16%[46.1 µM], FMDV antiviral 0%, HCV inh 11µM* and HCMV inh 3.
`CCn1nc(C)c(CN2CCCCC2C(=O)Nc2ccc(Oc3cccnc3)cc2)c1C` (stereo not given) gave MARV entry inh -29%, Lassa entry inh 4%, FMDV antiviral inconclusive and HCV inh 11µM*.
Screening COc1ccc(NC2=C(c3ccc(C(F)(F)F)cc3)C(=O)c3ccccc32)cc1 returned MARV entry inh -13%[46.1 µM], Lassa entry inh -3%[46.1 µM], FMDV antiviral -7% and HCMV inh 11.
For CCC(C)NC(=O)c1sc2nc(C)c(C(=O)Nc3ccc(C)cc3C)c(-c3ccc(Br)cc3)c2c1N (stereo not given) the results were MARV entry inh inconclusive, Lassa entry inh 7%[46.1 µM], FMDV antiviral 0% and HCMV inh 10.
Screening Cn1c(CNC(=O)CSc2n[nH]c(-c3ccccc3Cl)n2)nc2ccccc21 returned Lassa entry inh -3%[46.1 µM], FMDV antiviral -6% and HCMV inh 13.
`Cc1ccc(C(=O)c2ccccc2C(=O)OCC(=O)NCCc2ccccc2)cc1` gave MARV entry inh inconclusive, Lassa entry inh -25%, FMDV antiviral 0%, HCV inh -28% and HCMV inh -67*.
For Cc1ccc(O)c(NC2=C(Cl)C(=O)N(Cc3ccccc3)C2=O)c1 the results were MARV entry inh -46%[46.1 µM], Lassa entry inh 2%[46.1 µM], FMDV antiviral 7%, HCV inh -19% and HCMV inh -2.
For Cc1ccc(NCC(=O)N/N=C/c2ccc(C(=O)O)cc2)cc1 the results were FMDV antiviral 4%, HCV inh 3% and HCMV inh 25.
`CCOc1cc(Br)c(CN2C(=O)NC3(CCCCCC3)C2=O)cc1OCC` gave MARV entry inh 11µM*, FMDV antiviral inconclusive, HCV inh 10% and HCMV inh 44.
`Cc1ccc(N2C(=O)c3cccc4c([N+](=O)[O-])ccc(c34)C2=O)c2cccnc12` gave FMDV antiviral inconclusive, HCV inh 14% and HCMV inh inconclusive.
Nc1cc(Cl)cc2c1-c1ccc(Cl)cc1C2O (stereo not given) was read as MARV entry inh 10%[46.1 µM], Lassa entry inh -12%[46.1 µM], FMDV antiviral 47%, HCV inh inconclusive and HCMV inh inconclusive.
`Cc1occc1C(=O)N/N=C/c1c[nH]c2ccccc12` gave MARV entry inh 21%, Lassa entry inh 8%, FMDV antiviral 76%, HCV inh 18% and HCMV inh 368.
O=[N+]([O-])c1cc(C(F)(F)F)cc([N+](=O)[O-])c1Sc1n[nH]c(C(F)(F)F)n1 was read as MARV entry inh 1%[46.1 µM], Lassa entry inh 27%[46.1 µM], FMDV antiviral 6.3µM*, HCV inh 15% and HCMV inh 12.
`Cc1ccc(C2(C)NC(=O)N(CC(=O)Nc3cc(S(=O)(=O)N4CCOCC4)ccc3C)C2=O)cc1` (stereo not given) gave MARV entry inh -4%, Lassa entry inh -17%, FMDV antiviral -25%, HCV inh 7% and HCMV inh -101*.
For COc1cccc(/C=C2\SC(=O)N(CCC(=O)N3CCCCC3CCO)C2=O)c1 (stereo not given) the results were FMDV antiviral -24%, HCV inh inconclusive and HCMV inh -35.
Screening COc1ccc(NC(=O)CSc2nc3ccccc3n2CC(=O)N2CCCC(C)C2)cc1 (stereo not given) returned Lassa entry inh -20%[46.1 µM], FMDV antiviral -6% and HCMV inh -15.
COc1ccc(C(=O)OCC(=O)NC(C)CCc2ccccc2)cc1 (stereo not given) was read as MARV entry inh inconclusive, Lassa entry inh -5%, FMDV antiviral -8%, HCV inh 0% and HCMV inh -29.
